Data: PubChem BioAssay AID1527 (The Scripps Research Institute Molecular Screening Center, 2009)
Out of some 290,000 compounds screened, about 2,600 (0.9%) were called active. The list comes from a sample in which actives are over-represented; it also holds similar structures and randomly drawn compounds. Unmarked numbers belong to inactive results.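 How the source made its calls: active means inhibition above the mean of all tested compounds plus 3 SD, cutoff set per screening run (cut at about 7.5% in these data); inactive means the rest.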

tested on: VIM-2 metallo-beta-lactamase (Pseudomonas aeruginosa); assay: VIM-2 metallo-beta-lactamase inhibitors, primary screen, biochemical, epi-absorbance readout, Pseudomonas aeruginosa enzyme (AID 1527); conditions: purified VIM-2, nitrocefin hydrolysis, epi-absorbance fluorescence; at 5.6 µM; stronger effect = higher value;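 further: red hydrolysis product quenches plate fluorescence so inhibitors raise well fluorescence; 0% = enzyme with DMSO and 100% = DMSO without enzyme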

`COCCCNC(=S)N(CCN(C)C)Cc1cc2cc3c(cc2[nH]c1=O)OCCO3` was tested. Which inhibition did it give?
The inhibition was 1.43%.

How did the inhibition turn out when `Oc1ccc(-c2cccc(-c3ccc(O)cc3)c2)cc1` was run?
The inhibition was -2.2%.

`COc1ccc(CCn2c(=N)c(C(=O)NCC3CCCO3)cc3c(=O)n4cccc(C)c4nc32)cc1OC` (stereo not given) was tested. Which inhibition did it give?
The inhibition was 16.1% (active).

Which inhibition does the source give for `COC(=O)c1ccc(NC(=O)CSc2nnc(C3CC3)n2C)cc1` here?
The inhibition was -2.19%.

For `Cc1nnc(SCC(=O)NCc2cccs2)[nH]c1=O`, which inhibition is on record?
The inhibition was -0.38%.

Which inhibition does the source give for `C=CCc1ccc(OCCOc2cccc(/C=N/n3cnnc3)c2)c(OC)c1` here?
Its inhibition is 0.81%.

How did the inhibition turn out when `Cc1nn(C)cc1N1C(=O)c2cccc3c(N)ccc(c23)C1=O` was run?
The inhibition was 21.7% (active).

For `Nc1cccc2c1C(=O)N(Cc1nnc(-c3ccccc3Br)o1)C2=O`, which inhibition is on record?
Its inhibition is 13.6% (active).

With `COC(=O)c1ccccc1N=Nc1c(C)[nH][nH]c1=O` as the compound, how does the inhibition read?
The inhibition was 8.28% (active).

With `COc1ccc(C(=O)N/N=c2\oc3ccccc3cc2C(N)=O)cc1` as the compound, how does the inhibition read?
The inhibition was -2.23%.

Which inhibition does the source give for `COc1cc(-c2nn3c(-c4cccc(C)c4)nnc3s2)cc(OC)c1OC` here?
Its inhibition is 14.8% (active).

For `O=C(COc1ccccc1[N+](=O)[O-])NC1CC1`, which inhibition is on record?
Its inhibition is -2.67%.

`Cc1cc(Cl)c2oc(C(=O)NC(C)c3ccncn3)c(C)c2c1` (stereo not given) was tested. Which inhibition did it give?
The inhibition was -1.68%.

How did the inhibition turn out when `Cc1cc(N2CCN(c3ccccc3)CC2)nc(N2CCOCC2)n1` was run?
The inhibition was -1.05%.

Which inhibition does the source give for `Cc1cc(OCC(=O)NC2CCN(C)CC2)ccc1[N+](=O)[O-]` here?
Its inhibition is 9.4% (active).

For `CNc1nc2c(C)cccn2c(=O)c1C=Nc1ccc(OC)cc1`, which inhibition is on record?
Its inhibition is 4.33%.

For `O=C(COc1ccc(-n2cnnn2)cc1)Nc1ccccc1Cl`, which inhibition is on record?
The inhibition was 0.31%.

How did the inhibition turn out when `CCC1CCCCN1CCCNC(=O)Cn1nc(-c2ccccc2)ccc1=O` (stereo not given) was run?
The inhibition was -1.79%.

How did the inhibition turn out when `Cn1c(=O)cc(OCCCC(=O)N2CCN(Cc3ccc4c(c3)OCO4)CC2)c2ccccc21` was run?
The inhibition was 9.27% (active).

For `COc1cc(OC)c(NS(=O)(=O)c2cn(C)cn2)cc1Cl`, which inhibition is on record?
Its inhibition is -2.52%.

For `CCN(CC)CCCNC(=O)c1cn(C)c2ccc(S(=O)(=O)N(C)C3CCCCC3)cc2c1=O`, which inhibition is on record?
The inhibition was 2.02%.

With `Cc1cccc2c(=O)n3c(nc12)CCCCC3` as the compound, how does the inhibition read?
Its inhibition is -3.47%.

Which inhibition does the source give for `Cc1cccn2c(=O)c3cc(C(=O)NCC4CCCO4)c(=N)n(Cc4ccc(F)cc4)c3nc12` (stereo not given) here?
The inhibition was 5.79%.

`CC(Oc1cc2oc(=O)c3c(c2cc1Cl)CCCC3)C(=O)NCc1ccncc1` (stereo not given) was tested. Which inhibition did it give?
Its inhibition is 7.79% (active).

How did the inhibition turn out when `C=CCOc1cccc(C2C(C(=O)c3ccc(C)o3)=C(O)C(=O)N2CCCn2ccnc2)c1` (stereo not given) was run?
The inhibition was -2.31%.

How did the inhibition turn out when `O=C(CN1CCN(S(=O)(=O)c2cc(Cl)ccc2Cl)CC1)c1ccc(O)c(O)c1` was run?
The inhibition was 2.29%.

With `COc1ccc(-c2csc3ncnc(N4CCN(S(=O)(=O)c5ccccc5C#N)CC4)c23)cc1` as the compound, how does the inhibition read?
Its inhibition is -2%.

Which inhibition does the source give for `Cc1cccc(OCC(=O)NCC(=O)N/N=C/c2ccc(N(C)C)cc2)c1` here?
Its inhibition is 0.77%.

`O=C(Nc1ccc2c(c1)OCCO2)c1cnccn1` was tested. Which inhibition did it give?
Its inhibition is -1.18%.

With `Nc1cc(N)nc(SCc2cccc(F)c2)n1` as the compound, how does the inhibition read?
Its inhibition is 3.79%.

Which inhibition does the source give for `c1ccc(-c2nccc(-c3ccc(-n4cnc5ccccc54)cc3)n2)nc1` here?
The inhibition was 59.9% (active).

With `Cc1ccc(NC(=O)c2cccnc2C(=O)Nc2ccc(C)cc2)cc1` as the compound, how does the inhibition read?
Its inhibition is -0.75%.

How did the inhibition turn out when `COc1ccc(/C=N/S(=O)(=O)c2ccccc2)cc1OC` was run?
The inhibition was 2.08%.

With `FC(F)(F)c1nnc2c3ccccc3c(Cl)nn12` as the compound, how does the inhibition read?
The inhibition was 4.08%.

With `O=C1N=C(N2CCc3ccccc3C2)S/C1=C\c1ccc(O)cc1` as the compound, how does the inhibition read?
The inhibition was 0.39%.

How did the inhibition turn out when `COc1ccc(CCNC(=O)CCn2c(=O)c3ccccc3n(CC(=O)NCC3CCCO3)c2=O)cc1OC` (stereo not given) was run?
Its inhibition is -1.51%.

How did the inhibition turn out when `CCOc1c(OC)cccc1C(=O)NCC1(c2ccccc2)CCCC1` was run?
Its inhibition is -2.24%.

For `CCOc1cc(/C=C2\SC(N3CCCC(C)C3)=NC2=O)ccc1O` (stereo not given), which inhibition is on record?
Its inhibition is 14.7% (active).

For `Cc1ccc(S(=O)(=O)c2nc(-c3cccs3)oc2NCc2cccnc2)cc1`, which inhibition is on record?
The inhibition was -1.14%.

For `Cc1ccccc1N1CCN(CCCN2C(=O)C3CCCCN3C2=O)CC1` (stereo not given), which inhibition is on record?
The inhibition was 0.15%.

How did the inhibition turn out when `CC(=O)NC(CC(=O)Nc1cccc(S(=O)(=O)N2CCCC2)c1)c1ccccc1` (stereo not given) was run?
Its inhibition is -3.12%.

For `CC(C)Oc1ccc(CN2CCC(n3nccc3NC(=O)c3cccnc3)CC2)cc1`, which inhibition is on record?
Its inhibition is -0.44%.

With `O=C(Nc1ccc(-n2ccnc2P(=O)(O)c2ccccc2)cc1)c1ccccc1Br` as the compound, how does the inhibition read?
The inhibition was 21.4% (active).

How did the inhibition turn out when `COc1ccc(/C=C/C(=O)NC(=S)N2CCCC(C(N)=O)C2)cc1` (stereo not given) was run?
Its inhibition is -3%.

How did the inhibition turn out when `Cn1c(C(=O)NCCCN2CCN(c3cccc(Cl)c3)CC2)cc2c(=O)n(C)c3ccccc3c21` was run?
The inhibition was -1.03%.

`COC(=O)Cc1cc(=O)oc2c(C)c(O)ccc12` was tested. Which inhibition did it give?
The inhibition was -5.11%.

How did the inhibition turn out when `COc1ccc(Cl)cc1C(=O)NNC(=O)c1nc2nc(C)cc(C)n2n1` was run?
The inhibition was 10.3% (active).

With `O=C(CCC(=O)N/N=C/c1ccc(Br)o1)N/N=C/c1ccc(Br)o1` as the compound, how does the inhibition read?
Its inhibition is -1.34%.

Which inhibition does the source give for `O=C(Cc1cccs1)Nc1nnc(SCc2ccc(F)cc2)s1` here?
Its inhibition is 0.7%.

With `Cc1cc(=O)oc2c(C)c(OCC(=O)NCCN3CCOCC3)ccc12` as the compound, how does the inhibition read?
The inhibition was 5.03%.

How did the inhibition turn out when `Cc1ccccc1OCCOc1ccc([N+](=O)[O-])cc1/C=N/n1cnnc1` was run?
Its inhibition is -0.56%.

How did the inhibition turn out when `CCc1ccc(C2N3CC4([N+](=O)[O-])CN2CC([N+](=O)[O-])(C3)C4(C)C)cc1` (stereo not given) was run?
The inhibition was -3.1%.

Which inhibition does the source give for `COc1ccc(CN2CC(C(=O)NC3CCCCC3)CC2=O)cc1` (stereo not given) here?
Its inhibition is 0.64%.

Which inhibition does the source give for `CCOC(=O)N1CCN(Cc2nnc(-c3ccccc3Cl)o2)CC1` here?
The inhibition was -1.67%.

With `O=C(O)CC/C(=C\c1cc2c(cc1Br)OCO2)c1nc2ccccc2s1` as the compound, how does the inhibition read?
The inhibition was 7.92% (active).

With `CC(CC(=O)N1CCN(c2ccccc2)CC1)S(=O)(=O)c1ccc2c(c1)NC(=O)CS2` (stereo not given) as the compound, how does the inhibition read?
Its inhibition is -2.34%.

`CCN1CCN(C(=O)Cn2nc(C)n3c(cc4c(OC)cccc43)c2=O)CC1` was tested. Which inhibition did it give?
The inhibition was 28.3% (active).

Which inhibition does the source give for `Cc1cc(S(=O)(=O)NCc2ccccn2)c(Cl)cc1Cl` here?
Its inhibition is -1.51%.

`CC(=O)c1nc2ccccc2n1Cc1ccccc1` was tested. Which inhibition did it give?
Its inhibition is -0.19%.

`O=C(O)c1ccc2c3c(cccc13)C(=O)N(OS(=O)(=O)c1ccccc1)C2=O` was tested. Which inhibition did it give?
Its inhibition is 0.17%.
